High-throughput results deposited in PubChem by several laboratories.
FAS-TE inh – blocks the thioesterase domain of human fatty acid synthase; P49327; recombinant FAS-TE, OMFH fluorogenic substrate, fluorescence endpoint; inhibition, % at 15 µM; 360,000 tested, 0.67% active;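 active = compounds whose normalised, plate-corrected inhibition of enzyme fluorescence in the single-dose primary screen is 50% or more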;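 also: 0% = DMSO with enzyme and 100% = substrate without enzyme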
sPLA2-III inh – Blocks human group III sPLA2 activity | Q9NZ20 | QFRET BODIPY PC-A2 liposome hydrolysis, fluorescence | inhibition, % at 12.2 µM | 370,000 tested, 0.56% active | AID 743126;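 active = inhibition above mean plus 3 SD of compounds lying within the high and low control bounds, cut at about 19% in these data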;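 also: 0% = median of test compound wells and 100% = no enzyme DMSO wells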
Target sequence (Q9NZ20 whole entry, looked up): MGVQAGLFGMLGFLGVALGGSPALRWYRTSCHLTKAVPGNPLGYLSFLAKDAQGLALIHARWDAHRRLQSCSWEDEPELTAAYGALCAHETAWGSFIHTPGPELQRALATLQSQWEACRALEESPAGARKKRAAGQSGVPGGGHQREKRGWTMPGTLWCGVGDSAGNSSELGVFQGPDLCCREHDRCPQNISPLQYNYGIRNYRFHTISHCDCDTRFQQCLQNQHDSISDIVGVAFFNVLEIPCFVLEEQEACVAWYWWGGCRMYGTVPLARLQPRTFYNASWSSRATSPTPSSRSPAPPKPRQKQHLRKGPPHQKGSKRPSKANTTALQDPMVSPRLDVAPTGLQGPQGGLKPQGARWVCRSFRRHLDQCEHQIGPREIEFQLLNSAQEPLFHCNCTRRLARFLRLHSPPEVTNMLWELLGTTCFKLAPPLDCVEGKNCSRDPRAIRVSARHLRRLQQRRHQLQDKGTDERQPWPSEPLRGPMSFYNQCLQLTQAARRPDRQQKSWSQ
ADAM10 inh – inhibitors of human ADAM10 | O14672 | recombinant ADAM10, EDANS/DABCYL FRET peptide cleavage, 3 h | inhibition, % at 7 µM | 370,000 tested, 0.62% active;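 active = inhibition above a per-campaign cutoff equal to the mean of compounds falling between control-based bounds plus 3 SD, cut at about 20% in these data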;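 also: 0% = DMSO wells while the 100% control is not disclosed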
GRIN3A LBD mod – modulators (binders) of human NR3A ligand-binding domain; NR3A LBD differential scanning fluorimetry, Tm shift; 0% = protein alone, 100% = glycine-bound protein; 340,000 tested, 2.5% active; Tm shift relative to glycine control, % at 25 µM;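 active = melting temperature shift of at least 10% of the positive control shift, at one fixed dose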
ADAM17 inh – inhibits human ADAM17 | P78536 | recombinant ADAM17, EDANS/DABCYL FRET peptide cleavage | inhibition, % at 6.95 µM | 370,000 tested, 0.83% active | AID 720648;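 active = inhibition above the mean of compounds lying between control limits plus 3 SD, set per campaign, cut at about 8.5% in these data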;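 also: 0% = DMSO-only wells as the low control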
Active calls of the source: *; i = inactive; nt = not tested or not shown. This is a sample that favours compounds with a hit; in the whole collection about 4.3% have one here.

SMILES | FAS-TE inh | sPLA2-III inh | ADAM10 inh | GRIN3A LBD mod | ADAM17 inh
CCOC(=O)c1c(N)sc(C(=O)Nc2ccc3c(c2)OCO3)c1C | 7 | 0 | 8 | 28* | 5
COc1ccc(C(=O)Nc2ccc(C(=O)Nc3nccs3)cc2)cc1[N+](=O)[O-] | -6 | 16 | -7 | 22* | 0
COc1ccc(NC(=O)Nc2ccc3c(c2)N(C)C(=O)CS3)cc1Cl | 10 | -23 | -1 | 27* | 5
COCCN1Cc2cc(C(=O)OC)c3c(c2C1=O)c1cc(F)ccc1n3S(=O)(=O)c1cccc(C)c1 | nt | -2 | -7 | nt | -1
Oc1ccccc1C1=NN(c2ccccc2)C(c2ccc(F)cc2)C1 (configuration not stated) | 23 | 4 | -34 | 1 | -14
COc1ccc(/C=N/NC(=O)c2cc[n+]([O-])cc2)cc1 | -4 | 2 | 0 | -1 | -2
CCC(=O)c1ccc(OCC(=O)OCC(=O)c2cc(C)n(C)c2C)cc1 | 3 | -1 | -4 | 13* | 0
O=C(NCCCN1CCOCC1)c1ccc(Sc2cccc(Cl)c2)c([N+](=O)[O-])c1 | 3 | -7 | -10 | 19* | -4
Cc1ccccc1CN1CCCCC(NC(=O)c2ccccc2C(F)(F)F)C1=O (configuration not stated) | nt | 1 | -4 | nt | -4
COCCOC(=O)c1c(C)oc2ccc(NS(=O)(=O)c3cccs3)cc12 | 3 | -20 | -1 | 0 | 2
O=C(O)c1c(C(=O)O)c(-c2ccc(Br)cc2)n2c1CSC2 | -1 | -1 | -19 | 14* | -4
CCOc1ccc(-n2nc3ccc(NC(=O)c4ccc5c(c4)OCCO5)cc3n2)cc1 | 9 | 11 | -49 | 19* | -30
COCCCn1cnn2c(=O)c3ccccc3nc2c1=O | nt | -1 | -19 | nt | -9
Oc1ccc(Nc2nc(-c3cccnc3)cs2)cc1 | -1 | nt | nt | -11 | nt
Cc1cc2c(nc1C)CCCN2S(=O)(=O)c1ccccc1 | nt | 11 | -7 | nt | -4
COC(=O)C1CN(Cc2cn(CCOC(C)=O)nn2)CCS(=O)(=O)N1Cc1ccccc1 (configuration not stated) | nt | 0 | 2 | nt | 1
O=C(/C=C/c1ccco1)Nc1ccc2nn(-c3ccccc3)nc2c1 | 18 | 5 | -46 | 14* | -14
CC(COc1cccc(Cl)c1)CN1CCC(C(O)(c2ccccc2)c2ccccc2)CC1 (configuration not stated) | nt | -19 | 12 | nt | 7
CN(C(=O)c1ccc(NC(=O)Cc2ccc(NC(=O)C3CCN(S(=O)(=O)c4cccc([N+](=O)[O-])c4)CC3)cc2)cc1)C1CCCC1 | 14 | -11 | 2 | 10* | 0
Cc1c(C(=O)OCC2CCCO2)[nH]c2c1C(=O)CC(c1ccc(N(C)C)cc1)C2 (configuration not stated) | 2 | 16 | 21* | -4 | 4
COC(=O)[C@]12C[C@H](CC(=O)N3CCN(C(=O)c4ccco4)CC3)C(=O)N(Cc3ccc4c(c3)OCO4)C1=C[C@H](C(C)C)O[C@@H]2C1CC1 | nt | -7 | -8 | nt | -7
COc1ccc(/C=N/NS(=O)(=O)c2ccc(C)cc2)cc1OC(=O)c1ccccc1 | 23 | -30 | 5 | 10* | 3
CC(C)CNC(=O)OCc1cn(Cc2cccc(F)c2F)nn1 | nt | 7 | 2 | nt | -8
CC(=O)C(C(C)=O)c1c(Cl)c(O)c(O)c2c(C(=O)c3ccccc3)coc12 | -148 | 9 | 32* | -15 | 15*
NS(=O)(=O)c1ccc(NC(=O)COc2cccc3ccccc23)cc1 | 0 | -15 | -9 | 16* | 0
SMILES | FAS-TE inh | sPLA2-III inh | ADAM10 inh | GRIN3A LBD mod | ADAM17 inh
O=C(c1ccc(C#CC2(O)CCCCC2)cc1)N1CCN(Cc2ccccc2)CC1 | -1 | -34 | 5 | 6 | 1
O=C1N=c2ccccc2=C1c1sc(Nc2ccc(O)cc2)nc1O | 15 | -11 | 0 | 13* | -1
O=C(Nc1ccc(NC(=O)c2ccc(Cl)c(S(=O)(=O)N3CCOCC3)c2)cc1)c1ccccc1 | -12 | 8 | 0 | -2 | -7
O=C(NCCc1c[nH]c2ccccc12)OCc1cn(-c2cccc(Cl)c2)nn1 | nt | -93 | 6 | nt | -2
NC(=O)COC(=O)CC(NC(N)=O)c1ccc(Cl)cc1 (configuration not stated) | -12 | 5 | -4 | 13* | 3
O=C(NC(Cc1ccccc1)c1nc2ccccc2[nH]1)c1ccc(Cl)c([N+](=O)[O-])c1 (configuration not stated) | 26 | -8 | 7 | 7 | -1
COc1cc(C(O)c2nc(-c3cccc(F)c3)cs2)ccc1F (configuration not stated) | 18 | -11 | 1 | nt | 1
COc1cccc(OC)c1OCCCOc1ccc(C)cc1Br | 21 | -3 | -11 | 10* | -3
